Results: PubChem BioAssay
Activity calls are given as the source filed them. Unless noted, no rule for the calls is given here.

Key:
[1] = compounds binding Alexa647 anti-His antibody – biochemical, small-molecule microarray, 635 nm fluorescence, artefact control for SMM control protein annotation, primary screen (AID 1128); details: higher = more signal;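 also: score merges feature fluorescence with signal-to-noise for each printed compound spot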
[2] = test system: Human papillomavirus type 1a E7 protein (residues 1-88); test: HPV1a E7 small-molecule binders, primary screen, biochemical, small-molecule microarray, residues 1-88, 635 nm (AID 1129); details: small-molecule microarray binding, fluorescence 635 nm; higher = more signal
[3] = target: Focal adhesion kinase 1 (Homo sapiens) (UniProt Q05397); test: PTK2 protein binding on printed compound slides – biochemical, small-molecule microarray, 635/667 nm fluorescence, BSA, DTT, primary screen (AID 1130); details: 635 nm fluorescence, higher = more signal;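 also: composite of spot emission at 667 nm and signal to noise over triplicate slides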
[4] = test system: Fibrinogen (Alexa647-labelled); test: Alexa647-fibrinogen binding to printed small molecules – biochemical, small-molecule microarray, 635/667 nm fluorescence, artefact control for SMM control-protein annotation, profiling panel (AID 1131); details: fibrinogen-A647 binding fluorescence, higher = more signal;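 also: z-score merges 667 nm fluorescence with per-spot signal-to-noise over triplicate slides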
[5] = target: Follistatin (Homo sapiens) (UniProt P19883); test: FST protein binding to printed compounds – biochemical, small-molecule microarray, 635/667 nm fluorescence, primary screen (AID 1132); details: 635 nm fluorescence, higher = more signal
[6] = target: Fibroblast growth factor 2 (Homo sapiens) (UniProt P09038); test: basic fibroblast growth factor binding to printed compounds – biochemical, small-molecule microarray, 635/667 nm fluorescence, primary screen (AID 1133); details: FGF2, fluorescence 635/667, higher = more signal
[7] = JC-1 mitochondrial potential readout, lung cancer cells – cell-based, A549, JC-1 fluorescence, basal, 24 h, 100 nL, profiling panel (AID 1138); details: higher = more signal;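 also: A549 lung adenocarcinoma cells under basal conditions with no added stimulus; test concentration not given here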
Lefty1 = Lefty1 protein binding to printed compounds – biochemical, small-molecule microarray, 635/667 nm fluorescence, primary screen (AID 1139); details: fluorescence 635/667, higher = more signal
[8] = test system: wheat germ agglutinin (Triticum aestivum), Alexa647-labelled; test: Alexa647-WGA lectin binding to printed small molecules – biochemical, small-molecule microarray, 635/667 nm fluorescence, artefact control for SMM control-protein annotation, profiling panel (AID 1140); details: WGA-A647 binding, 635 nm fluorescence, higher = more signal;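 also: score merges 667 nm feature emission with signal to noise over triplicate slides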
[9] = target: Luciferin 4-monooxygenase (Photinus pyralis) (UniProt P08659); test: inhibition of purified Photinus pyralis luciferase – biochemical, luminescence, purified enzyme, 2006 set, primary screen (AID 1141); details: purified firefly luciferase, SteadyGlo luminescence, 30 min; higher = more signal, called active from +8 up or from −8 down;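 also: cell-free assay with purified firefly luciferase at 100 ng per well in PBS; test concentration not given here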
[10] = test system: Wnt5a (protein binding on small-molecule microarray); test: small molecules binding Wnt5a protein – biophysical, small-molecule microarray, 635/667 nm fluorescence, primary screen (AID 1142); details: 635 nm fluorescence, higher = more signal;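 also: fluorescence read at 667 nm with signal to noise per printed feature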
[11] = ATP-based viability of Huh7 replicon cells – cell-based, CellTiter-Glo luminescence, basal, 48 h, cytotoxicity control for HCV replication inhibitor project, primary screen (AID 1143); details: higher = more signal, called active from +8 up or from −8 down;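 also: Huh7 hepatoma cells carrying a hepatitis C replication reporter with no stimulus; test concentration not given here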
[12] = Pseudomonas biofilm growth suppression – PAO1 strain, BacTiter-Glo luminescence, LB-PBS, primary screen (AID 1144); details: P. aeruginosa PAO1 biofilm, 12 h, higher = more signal
[13] = basal CRE-LacZ reporter activity in PC12 – cell-based, unstimulated, primary screen (AID 1145); details: no forskolin, luminescence, 4.5 h, higher = more signal, called active from +8 up or from −8 down
[14] = forskolin-driven CRE-LacZ activity in PC12 – cell-based, CRE-LacZ reporter, forskolin-stimulated, primary screen (AID 1146); details: luminescence, 4.5 h, higher = more signal, called active from +8 up or from −8 down;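 also: PC12 cells with 6xCRE LacZ reporter stimulated by forskolin 10 µM; beta-galactosidase reporter signal reflecting CREB driven transcription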
[15] = target: Streptavidin (Streptomyces avidinii) (UniProt P22629); test: compounds binding control protein streptavidin – biophysical, small-molecule microarray, 635/667 nm fluorescence, artefact control for SMM compound annotation, primary screen (AID 1147); details: higher = more signal;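 also: signal reflects streptavidin binding to arrayed compounds as a control protein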
[16] = probe aInhba binding on compound microarray – biochemical, small-molecule microarray, 635/667 nm fluorescence, primary screen (AID 1148); details: higher = more signal;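 also: score merges 667nm spot fluorescence with signal-to-noise for antibody binding to printed compounds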
Torsin-1A (Homo sapiens) [17] = target: Torsin-1A (Homo sapiens) (UniProt O14656); test: TOR1A wild-type binding on microarray – cell lysate, small-molecule microarray, lysate, 635/667 nm, primary screen (AID 1149); details: COS7 hTOR1A-WT lysate, 635 nm fluorescence, higher = more signal
Torsin-1A (Homo sapiens) [18] = target: Torsin-1A (Homo sapiens) (UniProt O14656); test: torsin A mutant lysate binding on microarrays – cell lysate, small-molecule microarray, COS7 lysate, 635/667 nm fluorescence, primary screen (AID 1150); details: COS7 hTOR1A mutant lysate, 635 nm fluorescence, higher = more signal;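 also: score pools 667 nm emission and signal to noise measuring lysate protein binding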
[19] = test system: Sonic hedgehog protein (Shh); test: Sonic hedgehog microarray binding compounds – biochemical, small-molecule microarray, 635/667 nm fluorescence, primary screen (AID 1151); details: 635 nm fluorescence, higher = more signal;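 also: Shh protein binding to compounds spotted on small-molecule microarray slides; score combines spot fluorescence intensity with signal-to-noise across triplicate slides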

Luciferin 4-monooxygenase (Photinus pyralis), sequence (P08659 whole entry, looked up): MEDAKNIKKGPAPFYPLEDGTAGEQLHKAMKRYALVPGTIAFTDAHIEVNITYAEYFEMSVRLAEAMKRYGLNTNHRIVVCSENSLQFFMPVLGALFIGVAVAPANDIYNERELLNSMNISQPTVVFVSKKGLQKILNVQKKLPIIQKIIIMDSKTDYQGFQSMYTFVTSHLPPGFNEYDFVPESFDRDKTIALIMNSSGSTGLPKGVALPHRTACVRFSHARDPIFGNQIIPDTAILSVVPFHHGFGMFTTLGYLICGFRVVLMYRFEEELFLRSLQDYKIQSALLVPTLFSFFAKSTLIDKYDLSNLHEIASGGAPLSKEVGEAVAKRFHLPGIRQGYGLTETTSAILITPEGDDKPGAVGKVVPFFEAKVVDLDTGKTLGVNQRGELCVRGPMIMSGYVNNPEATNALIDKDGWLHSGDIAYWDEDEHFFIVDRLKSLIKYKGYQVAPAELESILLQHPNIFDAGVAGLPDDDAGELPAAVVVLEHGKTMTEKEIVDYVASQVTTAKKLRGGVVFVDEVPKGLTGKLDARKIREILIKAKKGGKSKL
Torsin-1A (Homo sapiens), sequence (O14656 whole entry, looked up): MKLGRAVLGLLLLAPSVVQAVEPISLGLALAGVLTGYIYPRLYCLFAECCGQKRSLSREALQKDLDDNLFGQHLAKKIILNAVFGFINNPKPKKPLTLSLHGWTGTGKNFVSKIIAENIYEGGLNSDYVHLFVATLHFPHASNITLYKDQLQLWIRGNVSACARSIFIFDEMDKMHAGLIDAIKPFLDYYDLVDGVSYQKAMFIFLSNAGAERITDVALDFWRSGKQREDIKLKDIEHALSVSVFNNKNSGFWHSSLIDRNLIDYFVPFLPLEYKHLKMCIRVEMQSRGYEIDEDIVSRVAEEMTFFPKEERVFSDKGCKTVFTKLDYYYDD
Follistatin (Homo sapiens), sequence (P19883 whole entry, looked up): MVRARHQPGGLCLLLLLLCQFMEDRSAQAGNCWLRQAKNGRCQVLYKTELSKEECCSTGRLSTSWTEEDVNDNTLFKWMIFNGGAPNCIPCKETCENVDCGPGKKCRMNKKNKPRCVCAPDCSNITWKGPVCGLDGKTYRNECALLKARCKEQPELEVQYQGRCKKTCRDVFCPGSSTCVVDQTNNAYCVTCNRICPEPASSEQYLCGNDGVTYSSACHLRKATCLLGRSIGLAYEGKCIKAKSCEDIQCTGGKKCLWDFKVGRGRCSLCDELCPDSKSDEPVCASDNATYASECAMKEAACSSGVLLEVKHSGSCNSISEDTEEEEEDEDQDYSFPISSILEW
Streptavidin (Streptomyces avidinii), sequence (P22629 whole entry, looked up): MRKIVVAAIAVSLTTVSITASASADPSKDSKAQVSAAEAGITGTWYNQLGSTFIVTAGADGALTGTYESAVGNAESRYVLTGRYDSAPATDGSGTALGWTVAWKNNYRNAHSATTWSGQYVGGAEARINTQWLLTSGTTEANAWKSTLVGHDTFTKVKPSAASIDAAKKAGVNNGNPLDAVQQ
Focal adhesion kinase 1 (Homo sapiens), sequence (Q05397 whole entry, looked up): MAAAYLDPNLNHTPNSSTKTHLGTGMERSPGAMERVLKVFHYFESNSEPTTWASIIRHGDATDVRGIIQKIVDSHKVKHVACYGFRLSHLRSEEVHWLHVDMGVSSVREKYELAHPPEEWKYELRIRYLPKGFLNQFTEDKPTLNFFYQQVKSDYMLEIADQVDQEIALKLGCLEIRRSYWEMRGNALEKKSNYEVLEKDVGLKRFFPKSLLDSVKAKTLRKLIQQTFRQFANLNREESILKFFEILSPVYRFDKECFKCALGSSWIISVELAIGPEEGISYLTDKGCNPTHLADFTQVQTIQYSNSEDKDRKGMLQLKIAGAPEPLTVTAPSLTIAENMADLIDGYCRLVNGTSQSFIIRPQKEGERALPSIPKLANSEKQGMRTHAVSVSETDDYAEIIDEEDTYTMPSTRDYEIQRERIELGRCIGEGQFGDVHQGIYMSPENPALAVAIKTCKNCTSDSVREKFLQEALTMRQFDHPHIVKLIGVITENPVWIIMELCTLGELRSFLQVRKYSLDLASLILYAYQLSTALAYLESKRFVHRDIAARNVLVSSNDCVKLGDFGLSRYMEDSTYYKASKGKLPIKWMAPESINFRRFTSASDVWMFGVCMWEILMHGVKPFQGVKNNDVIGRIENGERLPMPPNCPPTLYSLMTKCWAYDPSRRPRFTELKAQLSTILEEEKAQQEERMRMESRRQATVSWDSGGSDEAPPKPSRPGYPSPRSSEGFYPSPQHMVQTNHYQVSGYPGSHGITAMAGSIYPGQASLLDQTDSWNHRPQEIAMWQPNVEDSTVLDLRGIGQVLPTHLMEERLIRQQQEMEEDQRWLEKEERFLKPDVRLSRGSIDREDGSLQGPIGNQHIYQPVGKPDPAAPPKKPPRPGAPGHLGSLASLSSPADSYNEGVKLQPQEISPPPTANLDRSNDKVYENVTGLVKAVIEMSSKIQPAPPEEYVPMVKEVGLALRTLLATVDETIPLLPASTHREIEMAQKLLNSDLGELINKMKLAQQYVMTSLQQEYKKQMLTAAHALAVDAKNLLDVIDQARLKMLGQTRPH
Fibroblast growth factor 2 (Homo sapiens), sequence (P09038 whole entry, looked up): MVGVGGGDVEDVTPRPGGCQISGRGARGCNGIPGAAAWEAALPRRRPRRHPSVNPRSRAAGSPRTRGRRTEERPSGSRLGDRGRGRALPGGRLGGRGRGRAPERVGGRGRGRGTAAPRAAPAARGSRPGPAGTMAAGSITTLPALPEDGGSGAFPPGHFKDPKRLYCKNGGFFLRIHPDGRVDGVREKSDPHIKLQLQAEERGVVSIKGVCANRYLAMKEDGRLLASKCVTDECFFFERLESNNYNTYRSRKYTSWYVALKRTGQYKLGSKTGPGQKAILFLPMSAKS

SMILES	composite z-score [1]	composite z-score [2]	composite z-score [3]	composite z-score [4]	composite z-score [5]	composite z-score [6]	z-score [7]	composite z-score (Lefty1)	composite z-score [8]	z-score [9]	composite z-score [10]	z-score [11]	z-score [12]	z-score [13]	z-score [14]	composite z-score [15]	composite z-score [16]	composite z-score (Torsin-1A (Homo sapiens) [17])	composite z-score (Torsin-1A (Homo sapiens) [18])	composite z-score [19]
CC(c1ccccc1)C(O)C1C=CC2C(=O)N(Cc3ccccc3)C(=O)C2N1n1cnnc1 (stereo not given)	0.509	0.914	0.146	0.654	0.374	0.408	-1.27	-0.133	0.532	1.52 (inactive)	0.0618	-0.0357 (inactive)	0.144 (inactive)	-0.172 (inactive)	0.945 (inactive)	0.705	-0.145	0.327	0.358	-0.506
COc1ccc([Si](C)(C)[C@H]2[C@H](CCO)O[C@@]3(C(=O)N(Cc4cccc(N5C(=O)c6cccc7cccc5c67)c4)c4ccccc43)[C@@H]2C)cc1	0.86	0.586	1.02	0.53	-0.16	-0.23	0.325	-0.0439	0.563	0.669 (inactive)	0.346	-6.95 (inactive)	0.0998 (inactive)	-0.011 (inactive)	-1.37 (inactive)	0.343	-0.176	-0.697	-0.318	0.329
COC(=O)[C@@]1(Cc2ccccc2)[C@H]2c3cc(C(=O)N(C)C)n(Cc4ccccc4)c3C[C@H]2CN1C(=O)c1ccccc1	1.21	1.13	0.614	0.839	0.241	-0.605	0.458	-0.0169	1.04	1.66 (inactive)	0.347	-0.513 (inactive)	0.0307 (inactive)	0.776 (inactive)	1.08 (inactive)	1.68	0.209	-0.314	0.766	-0.867
COCCCNC(=O)[C@]1(Cc2ccccc2N=[N+]=[N-])N=C(c2ccc(OCCCO)cc2)O[C@@H]1c1ccccc1CN=[N+]=[N-]	2.33	1.22	0.631	0.947	1.35	0.449	-0.418	0.231	1.12	-2.5 (inactive)	0.823	-5.15 (inactive)	-0.421 (inactive)	0.825 (inactive)	-1.47 (inactive)	1.11	0.442	0.673	0.57	0.26
Oc1ccc2cc[n+](Cc3cccc(OC(F)(F)F)c3)cc2c1	0.644	0.0093	0.295	-0.0505	1.33	1.51	0.579	1.38	-0.0259	-0.256 (inactive)	0.112	0.202 (inactive)	-0.452 (inactive)	-0.0243 (inactive)	-0.668 (inactive)	0.1	-0.255	0.0193	-0.527	1.89
O=S(=O)(NCCCO)c1ccc(Br)cc1	0.309	0.918	0.0087	-0.088	1.17	0.663	0.802	-0.0569	0.54	-0.0622 (inactive)	0.191	-1.52 (inactive)	-0.658 (inactive)	-0.198 (inactive)	-0.472 (inactive)	0.587	-0.024	0.729	0.783	0.533
COC(=O)[C@@]1(Cc2ccc(OC)cc2)[C@H]2c3cc(C(=O)N4CCCC4)n(CCc4ccccn4)c3C[C@H]2CN1C(=O)c1ccccc1	0.0421	0.201	0.579	0.821	-0.29	-0.676	-1.29	-0.91	0.0844	2.15 (inactive)	-0.249	-0.784 (inactive)	-0.304 (inactive)	0.201 (inactive)	0.404 (inactive)	0.698	-0.0332	-0.166	1.1	0.429
COc1ccc([Si](C)(C)[C@H]2[C@H](CC(=O)N3Cc4ccccc4C[C@H]3CO)O[C@@]3(C(=O)N(Cc4cccc(I)c4)c4ccccc43)[C@@H]2C)cc1	1.67	0.0688	-0.706	0.321	1.57	2.13	-0.0488	1.64	0.539	-0.63 (inactive)	0.378	-4.1 (inactive)	-0.194 (inactive)	5.99 (inactive)	-0.919 (inactive)	0.795	-0.0102	3.09	2.17	2.15
Cc1ccc(S[C@]2(C(=O)NCCCN(C)C)CC(=O)N(C(C)C)[C@@H]2c2ccc(CO)cc2I)cc1	-0.537	-0.393	0.225	-0.952	0.296	-1.01	1.97	0.0228	-0.19	0.216 (inactive)	-0.331	-2.21 (inactive)	-0.985 (inactive)	-0.114 (inactive)	0.561 (inactive)	-0.199	-0.0986	-1.59	-0.729	0.0632
C=CC[C@@]1(C(=O)NCc2ccccc2)N=C(c2ccc(OCCCO)cc2)O[C@@H]1c1ccccc1CN=[N+]=[N-]	1.8	1.22	1.06	0.995	1.29	-0.204	0.903	-0.0518	0.888	-0.876 (inactive)	0.521	-3.66 (inactive)	-0.315 (inactive)	3.13 (inactive)	2.93 (inactive)	0.579	0.122	-0.805	0.287	-0.629
